esBAF inh: inhibitors of esBAF chromatin remodeling in mouse ES cells | 350,000 compounds, 2% hits | reporter increase, % at 12.5 µM | Bmi1-luciferase knock-in reporter, 24 h; 100% = twice the neutral-well signal | AID 602393; in the data active means activation above about 40%; inconclusive means no clear call, values can overlap the other calls;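 further: 0% = median of the plate's neutral control wells and 100% = double that signal; a rise in the Bmi1 reporter signal indicates esBAF inhibition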
Wnt act: activates Wnt/beta-catenin signaling in a reporter cell assay. activator, plate reader. activation, % at 9.35 µM. 300,000 compounds, 1.2% hits. AID 743398; in the data active means activation above about 30%, passing the limit was not always enough; inconclusive means no clear call, values can overlap the other calls;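 further: 0% = neutral control wells and 100% = positive control wells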
DAX1 StAR inh: blocks DAX1 repression of SF-1 activated StAR promoter. HEK293T StAR-luciferase reporter, SF-1/DAX-1 repression relief. inhibition, % at 6.8 µM. 370,000 compounds, 1.1% hits. AID 652010;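 active means inhibition above the mean over all tested compounds plus 3 SD, cut at about 3.6% in these data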;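 further: 0% = DAX-1 cells with DMSO and 100% = cells lacking DAX-1 with DMSO; higher inhibition means more luminescence from relief of DAX-1 repression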
hcDAF12 agonist: activates DAF-12 receptor from parasite H. contortus | activation, % at 6.8 µM | HEK293 hcDAF-12 lit1-tk-luc reporter, luminescence; 0% DMSO, 100% Δ7-dafachronic acid | 370,000 compounds, 1.4% hits;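 active means activation above the mean of all tested compounds plus 3 SD, cut at about 5.5% in these data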;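 further: 100% = response to 3 µM Δ7-dafachronic acid high control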
ssDAF12 agonist: activates DAF-12 receptor from parasite S. stercoralis; activation, % at 6.8 µM; HEK293 ssDAF-12/GRIP1 lit1-tk-luc reporter, luminescence; % of 3 µM dafachronic acid response; 370,000 compounds, 1% hits;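 active means activation above the mean over all tested compounds plus 3 SD, cut at about 0.9% in these data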;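 further: 0% = DMSO-only wells and 100% = 3 µM delta7-dafachronic acid wells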
hgDAF-12 ag: agonists of H. glycines DAF-12 nuclear receptor. AID 687014. 370,000 compounds, 1.8% hits. activation, % at 6.8 µM. HEK293 GAL4-hgDAF12 UAS-luciferase reporter, agonist luminescence; normalized to butyrate control;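 active means activation above a cutoff set at the mean of all screened compounds plus 3 SD, cut at about 10% in these data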;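 further: 0% = DMSO wells and 100% = sodium butyrate wells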
Active calls of the source: *. This is a sample that favours compounds with a hit; in the whole collection about 4.2% have one here.

`CCC(=O)N1C[C@H](C)[C@@H](OC)CN(C)C(=O)c2cc(NC(=O)NC(C)C)ccc2OC[C@H]1C` gave esBAF inh 1.2.
Cn1c2ccc(F)cc2c2nnc(SCCN3CCOCC3)nc21 was read as esBAF inh 11.8, Wnt act -1.6, DAX1 StAR inh 0.6, hcDAF12 agonist 5.5, ssDAF12 agonist 1.1* and hgDAF-12 ag 2.2.
`COc1cc2cc(CN(CCc3ccccc3C)C(=S)NCCCN(C)C)c(=O)[nH]c2cc1OC` gave DAX1 StAR inh 0.7, hcDAF12 agonist -1.6, ssDAF12 agonist -1.5 and hgDAF-12 ag 1.5.
Screening Clc1ccc(-c2csc(N3CCC(c4ccccc4)C3)n2)cc1 (stereo unspecified) returned esBAF inh 1.5, DAX1 StAR inh 0.4, hcDAF12 agonist -1.2, ssDAF12 agonist -0.9 and hgDAF-12 ag 0.5.
For CCOC(=O)c1sc(NC(=O)Nc2cccc(Cl)c2)cc1C the results were Wnt act 35.4*, DAX1 StAR inh 1.0, hcDAF12 agonist 1.3, ssDAF12 agonist 0.7 and hgDAF-12 ag 9.9.
For O=C(CNc1ccccc1)Nc1ccc(F)cc1 the results were esBAF inh 51.7*, DAX1 StAR inh 3.3, hcDAF12 agonist 4.9, ssDAF12 agonist 0.9* and hgDAF-12 ag 10.9*.
Screening Nc1ccccc1SCC(=O)Nc1ccc2c(c1)OCO2 returned esBAF inh 24.6, Wnt act 9.6, DAX1 StAR inh 4.2*, hcDAF12 agonist 1.4, ssDAF12 agonist -0.1 and hgDAF-12 ag 4.6.
For C[C@@H]1CCCCO[C@H](CN(C)Cc2ccccc2)[C@H](C)CN([C@H](C)CO)C(=O)c2cc(NC(=O)C3CCCCC3)ccc2O1 the results were esBAF inh -5.5.
CCn1cnc2cc(NCc3ccc(Br)cc3)ccc21 was read as Wnt act 35.9*, DAX1 StAR inh 2.0, hcDAF12 agonist 4.8, ssDAF12 agonist -0.7 and hgDAF-12 ag 2.9.
CC(=O)Nc1ccc(NC(=O)CSc2ncc(C(=O)Nc3ccccc3)c(=O)n2C)cc1 was read as esBAF inh -6.5, Wnt act 13.7, DAX1 StAR inh 0.6, hcDAF12 agonist 4.2, ssDAF12 agonist 0.1 and hgDAF-12 ag 2.5.
Screening O=C(c1ccccc1)c1cnc(Nc2ccccc2Cl)s1 returned esBAF inh 55.4*.
Screening Cc1ccc(C2NC(=S)N3C(c4ccc(C)cc4)NC(=S)N23)cc1 (stereo unspecified) returned esBAF inh 61.1*, Wnt act 6.0, DAX1 StAR inh 0.3, hcDAF12 agonist 1.5, ssDAF12 agonist -0.4 and hgDAF-12 ag 3.4.
CC(=O)Nc1ccc(NC(=O)COC(=O)c2c(C)nn(-c3ccccc3)c2C)cc1 was read as Wnt act -1.4, DAX1 StAR inh -1.9, hcDAF12 agonist -2.4, ssDAF12 agonist -1.2 and hgDAF-12 ag 2.8.
C/C(CC(=O)Nc1cccc(Cl)c1Cl)=N\NC(=O)C(=O)NC1CCCCC1 was read as esBAF inh 0.1, Wnt act -1.4, DAX1 StAR inh -0.2, hcDAF12 agonist 1.8, ssDAF12 agonist 0.0 and hgDAF-12 ag 0.5.
C[C@H]1CN([C@@H](C)CO)C(=O)c2cc(-c3ccc(C#N)cc3)cnc2O[C@@H]1CN(C)C(=O)CC1CC1 was read as esBAF inh 4.4.
For CSc1cccc(-n2cc(-c3ccc4c(c3)OCO4)[nH]c2=O)c1 the results were esBAF inh 45.2*.
`Cc1noc(C)c1S(=O)(=O)Nc1ccc2c(c1)C(=O)N([C@H](C)CO)C[C@@H](C)[C@@H](CN(C)S(=O)(=O)c1cccs1)OCCCC[C@@H](C)O2` gave esBAF inh 2.1.
Screening CC(C)(C)C1CCC(=NNC(=O)c2ccccc2-n2cccc2)CC1 (stereo unspecified) returned Wnt act -1.9, DAX1 StAR inh -0.4, hcDAF12 agonist 6.0*, ssDAF12 agonist -0.5 and hgDAF-12 ag 0.3.
Screening Nc1c(-c2ccccc2)cnn1-c1cccc(C(F)(F)F)c1 returned esBAF inh 54.0*, DAX1 StAR inh 0.7, hcDAF12 agonist 2.6, ssDAF12 agonist -0.4 and hgDAF-12 ag 8.2.
Screening COc1ccccc1OCc1csc(N)n1 returned esBAF inh 0.0, Wnt act 0.3, DAX1 StAR inh -0.2, hcDAF12 agonist 0.9, ssDAF12 agonist -1.6 and hgDAF-12 ag -0.2.
Screening O=C(Nc1nc2ccccc2[nH]1)c1cc(F)cc(F)c1 returned esBAF inh -1.8, Wnt act 22.0, DAX1 StAR inh 1.6, hcDAF12 agonist 5.6*, ssDAF12 agonist 0.7 and hgDAF-12 ag 10.4.
Screening CC(Cc1cccnc1)NC(=O)c1cc(COc2c(F)cccc2F)on1 (stereo unspecified) returned Wnt act 0.8, DAX1 StAR inh 0.8, hcDAF12 agonist -1.4, ssDAF12 agonist -1.1 and hgDAF-12 ag -0.8.
`COc1cccc(C(=O)Cn2c(NCCO)nc3ccccc32)c1` gave esBAF inh -2.4, DAX1 StAR inh 0.0, hcDAF12 agonist -0.2, ssDAF12 agonist -0.9 and hgDAF-12 ag -0.4.
`CO[C@H]1CC[C@H]2CCN(C)C(=O)[C@H](C)[C@@H](OC)CN(C)C(=O)c3cc(C#N)ccc3OC[C@H]1O2` gave esBAF inh -3.7.
Screening C[C@H]1CN([C@@H](C)CO)C(=O)CCCn2cc(nn2)CO[C@@H]1CN(C)Cc1ccncc1 returned esBAF inh -1.5.
For Cc1noc(C)c1S(=O)(=O)Nc1ccc2c(c1)CC(=O)N([C@@H](C)CO)C[C@@H](C)[C@H](CN(C)CC1CC1)O2 the results were esBAF inh -1.0.
C[C@@H]1CN([C@H](C)CO)C(=O)Cc2cc(NC(=O)c3ccncc3)ccc2O[C@@H]1CN(C)S(=O)(=O)c1cccs1 was read as esBAF inh 1.9.
Screening CCN(CC)C(=O)c1ccc(COc2ccccc2Br)o1 returned esBAF inh 73.1*, DAX1 StAR inh -0.8, hcDAF12 agonist -2.0, ssDAF12 agonist -1.0 and hgDAF-12 ag 3.9.
`CCCCCc1ccc(-c2ccc(OC)cc2)nc1` gave esBAF inh 98.0*, Wnt act 20.5, DAX1 StAR inh 1.4, hcDAF12 agonist 1.5, ssDAF12 agonist -0.3 and hgDAF-12 ag 7.6.

Bioassay records deposited in PubChem by several laboratories.
